Measurements published in PubChem BioAssay (NCI).
About 79,000 compounds went through this panel and 15% of them were active in at least one assay; those are over-represented in the sample as a whole. Rule as the data show it: active = growth inhibition above about 70%; inactive = the rest.

Legend:
[1] = NCI Yeast Anticancer Drug Screen. Data for the rad50 strain (AID 155);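 also: 0% = growth of vehicle-only cultures of the same strain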; details: S. cerevisiae rad50 strain growth inhibition; at 50.0 µM; stronger effect = higher value
How it was run: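 A DNA repair-deficient yeast mutant serves as the test organism; compound-induced growth inhibition is calculated against vehicle-treated cells.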

[2] = NCI Yeast Anticancer Drug Screen. Data for the mec2-1 strain (AID 157); details: S. cerevisiae mec2-1 strain, at 50.0 µM, stronger effect = higher value
How it was run: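 Each compound was tested on mec2-1 yeast, a strain altered in DNA damage repair or cell cycle control. Growth inhibition is reported relative to vehicle.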

[3] = NCI Yeast Anticancer Drug Screen. Data for the sgs1 mgt1 strain (AID 161);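 also: 0% = growth of cultures given vehicle only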; details: S. cerevisiae sgs1 mgt1 strain, at 50.0 µM, stronger effect = higher value
How it was run: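 Inhibition of yeast growth, normalised to vehicle-treated controls, is reported for a strain bearing genetic alterations in DNA damage repair.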

[4] = NCI Yeast Anticancer Drug Screen. Data for the cln2 rad14 strain (AID 165);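 also: 0% = growth equal to vehicle treated cultures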; details: S. cerevisiae cln2 rad14 strain, at 50.0 µM, stronger effect = higher value
How it was run: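 Test compounds were added to cln2 rad14 yeast cultures; inhibition of growth was then determined by comparison with vehicle treatment.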

[5] = NCI Yeast Anticancer Drug Screen. Data for the bub3 strain (AID 167); details: S. cerevisiae bub3 mutant strain, at 50.0 µM, stronger effect = higher value
How it was run: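 Inhibition values come from growth of compound-treated mutant yeast normalised to vehicle-treated controls.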

[6] = NCI Yeast Anticancer Drug Screen. Data for the mlh1 rad18 strain (AID 175); details: S. cerevisiae mlh1 rad18 strain growth inhibition; at 50.0 µM; stronger effect = higher value
How it was run: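 Inhibition values reflect reduced growth of mutant yeast versus vehicle-treated controls following compound exposure; the mutations affect DNA damage repair.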

Measured: growth inhibition

CCC(=O)C(CC)c1ccc(OC)cc1OC (centres undefined)
inactive: [1] -1.75% | [2] -31.4% | [3] -6.15% | [4] 3.85% | [5] 7.3% | [6] 15.6%

CC1OC2=N[C@@H]1C(=O)N[C@@H](C(C)C)C1=N[C@H](C(=O)N[C@@H](C(C)C)C3=N[C@H](C(=O)N[C@@H](C(C)C)C4=N[C@H](C(=O)N[C@H]2C(C)C)C(C)O4)C(C)O3)C(C)O1 (some centres undefined)
inactive: [1] 6.9% | [2] 3.55% | [3] 3.55% | [4] 19.1% | [5] 14.8% | [6] 9.55%

O=c1[nH]cc(CNc2ccccc2)c(=O)[nH]1
inactive: [1] -5.5% | [2] 4.75% | [3] -9.45% | [4] -27.8% | [5] -18.2% | [6] 8.5%

NCc1ccc2ccc3ccccc3c2c1
inactive: [1] 11.1% | [2] -0.95% | [3] -1.35% | [4] 11.2% | [5] -4.45% | [6] 19.7%

O=S(=O)(O)c1cc(O)c2c(N=Nc3c(S(=O)(=O)O)cc4cc(S(=O)(=O)O)cc(N=Nc5c(S(=O)(=O)O)cc6cc(S(=O)(=O)O)cc(O)c6c5O)c4c3O)cc(S(=O)(=O)O)cc2c1
inactive: [1] -4.7% | [2] 26.6% | [3] 5.45% | [4] -14.8% | [5] -7.6% | [6] 8.5%

CCN(C/C=C/CN(CC)C(=S)Nc1ccccc1)C(=S)Nc1ccccc1
inactive: [1] 29.6% | [2] -7.85% | [3] 5.2% | [4] 18.8% | [5] -1.1% | [6] 9.8%

Cc1n[n+](CC(=O)c2ccccc2)c2sc(N)nn12
inactive: [1] -55.8% | [2] -31.4% | [3] -58.6% | [4] -50% | [5] -16.1% | [6] -70.5%

CCC(=O)Oc1ccccc1OC
inactive: [1] -28.8% | [2] -7.25% | [3] -6.05% | [4] -0.3% | [5] -31.9% | [6] -16.9%

N#CC1(C#N)CC1c1ccccc1 (centres undefined)
inactive: [1] 8.55% | [2] 10.7% | [3] 6.75% | [4] -6.1% | [5] -2.9% | [6] 29.3%

Clc1ccc(CSCSCc2ccc(Cl)cc2)cc1
inactive: [1] 5.95% | [2] -15.3% | [3] 10.8% | [4] -40.9% | [5] 19.6% | [6] 4.3%

CCCc1n[nH]c(=S)n1N1C(=S)NC(C)(C)C=C1C
inactive: [1] -1.8% | [2] -2% | [3] 18.1% | [4] -10.8% | [5] 4.1% | [6] 17.2%

CCCCN(CCCC)CC1OCCO1
inactive: [1] -6.35% | [2] -0.5% | [3] -2.45% | [4] -16.6% | [5] 2.7% | [6] -2.6%

CN1CCc2[nH]nc(-c3n[nH]c4c3CN(C)CC4)c2C1
inactive: [1] 15.8% | [2] 0.85% | [3] 10.5% | [4] -0.05% | [5] -8.6% | [6] 13.6%

O=S(=O)(C(c1ccccc1)C(O)(c1ccccc1)c1ccccc1)N1CCCC1 (centres undefined)
inactive: [1] 29.6% | [2] -0.45% | [3] 27.4% | [4] -21.8% | [5] 1.25% | [6] 22.6%

COC(=O)c1cc(-c2ccc(OC)cc2)[nH]c(=O)c1C#N
inactive: [1] 20.2% | [2] 21.1% | [3] 31.2% | [4] 20.4% | [5] 26.1% | [6] 27.9%

CC(O)CN1CCN(CC(C)O)C(C)C1 (centres undefined)
inactive: [1] -10.1% | [2] 1.65% | [3] 0% | [4] 1.35% | [5] -7.2% | [6] 4.75%

c1ccc2c3c(ccc2c1)Oc1ccc2ccccc2c1C3CCC1c2c(ccc3ccccc23)Oc2ccc3ccccc3c21
inactive: [1] -8.75% | [2] -19.6% | [3] -4.9% | [4] 1.5% | [5] -17.2% | [6] 7.75%

COC(=O)c1nnn(-c2cc(Cl)ccc2Cl)c1C(=O)c1ccc(OC)cc1
inactive: [1] -13.1% | [2] 3.8% | [3] -12.7% | [4] 53.7% | [5] 37.4% | [6] -3.25%

COc1cc(C2OC[C@@H]3C(=O)OC[C@H]23)cc(O)c1OC (some centres undefined)
inactive: [1] 3.35% | [2] -1.6% | [3] -33.1% | [4] -13.3% | [5] -38.8% | [6] -23.7%
